From PubChem BioAssay (NCATS)
Results filed as inconclusive are left out. A number with no mark means an inactive call. Activity calls are given as the source filed them. Unless noted, calls come from the whole dose curve.

System: not listed separately
Test: qHTS for Inhibitors of the Functional Ribonucleoprotein Complex (vRNP) of Lymphocytic Choriomeningitis Arenaviruses (LCMV): Viability assay - alamar blue signal for LCMV Primary Screen (AID 1347085; calls by dose curve; tested in HEK293 reporter line; note: nearly all actives have a fitted effect of over 80% in size)
Conditions: alamar blue viability counter-screen, LCMV vRNP screen cells; series mostly up to 57.5 µM; activity change, negative = lower viability: at the top concentration
% is set by controls: 0 for no effect and ±100 for the full control effect; potency is the fitted concentration of half-maximal effect.

SMILES	activity change, negative = lower viability	Potency
COc1ccc2cc1Oc1ccc(cc1)C[C@H]1c3cc(c(OC)cc3CCN1C)Oc1c(OC)c(OC)cc3c1[C@H](C2)N(C)CC3	-14.3%	–
C[C@@]1(c2cc(-c3cncnc3)c(F)cc2F)CCSC(N)=N1	–	13.7 µM (active)
CCCC(=O)OCCC(C)C	13.5% [at 115 µM]	–

Target: Nucleoprotein (Lymphocytic choriomeningitis virus (strain Armstrong)) (UniProt P09992)
Test: qHTS for Inhibitors of the Functional Ribonucleoprotein Complex (vRNP) of Lymphocytic Choriomeningitis Arenaviruses (LCMV): LCMV Primary Screen - GLuc reporter signal (AID 1347086); note: nearly all actives have a fitted effect of over 70% in size
Conditions: LCMV minigenome vRNP cell assay, Gaussia luciferase reporter; series mostly up to 57.5 µM; activity change, negative = inhibition: at the top concentration

Nucleoprotein (Lymphocytic choriomeningitis virus (strain Armstrong)), sequence (P09992 whole entry, looked up): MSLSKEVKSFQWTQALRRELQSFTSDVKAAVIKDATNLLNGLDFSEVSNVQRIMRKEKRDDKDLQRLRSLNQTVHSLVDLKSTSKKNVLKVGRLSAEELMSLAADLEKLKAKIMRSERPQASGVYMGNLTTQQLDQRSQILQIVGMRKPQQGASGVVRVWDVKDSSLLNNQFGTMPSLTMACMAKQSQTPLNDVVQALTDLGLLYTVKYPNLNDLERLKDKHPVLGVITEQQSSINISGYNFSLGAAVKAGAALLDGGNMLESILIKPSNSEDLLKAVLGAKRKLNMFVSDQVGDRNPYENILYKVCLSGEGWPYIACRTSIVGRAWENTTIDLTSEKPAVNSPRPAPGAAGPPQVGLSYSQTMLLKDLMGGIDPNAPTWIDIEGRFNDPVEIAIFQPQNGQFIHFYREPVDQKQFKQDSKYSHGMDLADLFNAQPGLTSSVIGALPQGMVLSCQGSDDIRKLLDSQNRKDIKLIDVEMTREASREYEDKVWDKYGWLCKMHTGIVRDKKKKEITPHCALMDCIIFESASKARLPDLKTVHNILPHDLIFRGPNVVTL

SMILES	activity change, negative = inhibition	Potency
CCCCCC(=O)N[C@@H](c1ccccc1)[C@@H](O)C(=O)O[C@H]1C[C@@]2(O)[C@@H](OC(=O)c3ccccc3)C3[C@](C)(C(=O)[C@H](OC(C)=O)C(=C1C)C2(C)C)[C@@H](O)C[C@H]1OC[C@@]31OC(C)=O (some centres not stated)	-60.9%	–
O=C1Cc2c([nH]c3ccc(Br)cc23)-c2ccccc2N1	-6.96%	–
CO[C@@H]1[C@@H](OC2OC(C)C(OC3CC(C)(O)C(OC(=O)CC(C)C)C(C)O3)C(N(C)C)C2O)[C@@H](CC=O)C[C@@H](C)C(=O)/C=C\C2O[C@H]2C[C@@H](C)OC(=O)C[C@H]1OC(C)=O (some centres not stated)	-29.9%	–
CC(=O)O[C@H]1[C@H]2O[C@]23[C@@H]2CC[C@]4(O)C[C@@H](O)CC[C@]4(C)C2CC[C@]3(C)[C@H]1c1ccc(=O)oc1 (some centres not stated)	–	0.316 µM (active)
COC(=O)C12OCC34C(CC5C(C)=C(O)C(=O)CC5(C)C3C(O)C1O)OC(=O)C(OC(=O)C=C(C)C)C24 (configuration not stated)	-105%	–
CCCCCCCCc1ccc(CCC(N)(CO)CO)cc1	-128%	–
N#Cc1cc([N+](=O)[O-])c2sc(C(N)=O)[n+]([O-])c2c1	-8.18%	–
O=S(=O)(NCCNCC=Cc1ccc(Br)cc1)c1cccc2cnccc12	-3.83%	–
O=C(CC(O)CCc1ccccc1)c1ccc(O)cc1 (configuration not stated)	-11.7%	–
